Activity calls are given as the source filed them.
Experiments:
[1] = test system: Human papillomavirus type 1a protein E7 (residues 44-93); test: HPV1a E7 fragment binders on microarrays, primary screen, biochemical, small-molecule microarray, residues 44-93, 635 nm fluorescence (AID 1108); conditions: small-molecule microarray binding, fluorescence 635 nm; higher = more signal;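 also: E7 fragment applied at 1 µg/mL in TBST for 1 h at 4 C; score combines spot fluorescence with its signal to noise ratio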
[2] = modulators of HCV replicon luciferase signal, primary screen, HCV replication inhibitor project, Huh7 cells, luciferase reporter (AID 1109); conditions: 48 h, higher = more signal;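 also: huh7 hepatoma cells harbouring a luciferase neomycin HCV replicon reporter; luciferase luminescence as measure of HCV replicon replication; test concentration not given here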
[3] = molecular target: Left-right determination factor 2 (Homo sapiens) (UniProt O00292); test: LEFTY2 binders on small-molecule microarrays, primary screen, biochemical, small-molecule microarray, 635 nm fluorescence scan (AID 1110); conditions: LEFTY2 binding, higher = more signal
Left-right determination factor 2 (Homo sapiens), sequence (O00292 whole entry, looked up): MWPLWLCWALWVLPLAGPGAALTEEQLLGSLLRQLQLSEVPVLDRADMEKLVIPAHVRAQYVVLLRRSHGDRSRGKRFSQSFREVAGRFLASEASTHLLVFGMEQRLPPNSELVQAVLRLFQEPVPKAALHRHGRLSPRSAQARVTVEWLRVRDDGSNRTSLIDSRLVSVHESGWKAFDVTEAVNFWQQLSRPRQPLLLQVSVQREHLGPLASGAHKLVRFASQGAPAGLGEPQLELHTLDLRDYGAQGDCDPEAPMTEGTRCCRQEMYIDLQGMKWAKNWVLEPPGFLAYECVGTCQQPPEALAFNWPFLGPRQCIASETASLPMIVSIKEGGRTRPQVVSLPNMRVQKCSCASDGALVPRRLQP

[4] = molecular target: Calmodulin-1 (Homo sapiens) (UniProt P0DP23); test: CALM1 binders on microarrays, EGTA buffer, profiling panel, biochemical, small-molecule microarray, Cy5-labelled CALM1 (AID 1111); conditions: Cy5-CALM1 binding fluorescence, higher = more signal;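 also: labelled calmodulin applied in Tris saline Tween buffer holding calcium plus EGTA and DTT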
[5] = molecular target: Calmodulin-1 (Homo sapiens) (UniProt P0DP23); test: calcium-bound CALM1 binders on microarrays, profiling panel, artefact control for SMM control-protein annotation, biochemical, small-molecule microarray, Cy5-labelled CALM1, plus calcium (AID 1112); conditions: Cy5-CALM1 binding fluorescence, higher = more signal;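 also: score merges spot fluorescence with signal to noise from triplicate slides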
[6] = small-molecule microarray binders of probe aWnt5a, primary screen, biochemical, biotinylated probe, 635/667 nm fluorescence (AID 1113); conditions: higher = more signal;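 also: score merges 667 nm fluorescence intensity with signal-to-noise per printed feature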
[7] = small-molecule microarray binders of probe aShh, primary screen, biochemical, biotinylated probe, 635/667 nm fluorescence (AID 1114); conditions: higher = more signal;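 also: probe is biotin-labelled aShh protein from a stem cell growth factor screen; measures binding of labelled protein to compounds printed on the slide; score merges feature fluorescence at 667 nm with signal-to-noise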
[8] = small-molecule microarray binders of probe aNog, primary screen, biochemical, biotinylated probe, 635/667 nm fluorescence (AID 1115); conditions: higher = more signal;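 also: probe is biotinylated aNog protein used at 0.15 µg/mL for 1 h at 4 C; z-score combines 667 nm fluorescence of each spot with its signal to noise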
[9] = molecular target: Torsin-1A-interacting protein 1 (Homo sapiens) (UniProt Q5JTV8); test: LAP1 binders from COS7 cell lysate, primary screen, small-molecule microarray, 635/667 nm fluorescence (AID 1116); conditions: COS7-hLAP1 lysate binding, 635 nm fluorescence, higher = more signal
Torsin-1A-interacting protein 1 (Homo sapiens), sequence (Q5JTV8 whole entry, looked up): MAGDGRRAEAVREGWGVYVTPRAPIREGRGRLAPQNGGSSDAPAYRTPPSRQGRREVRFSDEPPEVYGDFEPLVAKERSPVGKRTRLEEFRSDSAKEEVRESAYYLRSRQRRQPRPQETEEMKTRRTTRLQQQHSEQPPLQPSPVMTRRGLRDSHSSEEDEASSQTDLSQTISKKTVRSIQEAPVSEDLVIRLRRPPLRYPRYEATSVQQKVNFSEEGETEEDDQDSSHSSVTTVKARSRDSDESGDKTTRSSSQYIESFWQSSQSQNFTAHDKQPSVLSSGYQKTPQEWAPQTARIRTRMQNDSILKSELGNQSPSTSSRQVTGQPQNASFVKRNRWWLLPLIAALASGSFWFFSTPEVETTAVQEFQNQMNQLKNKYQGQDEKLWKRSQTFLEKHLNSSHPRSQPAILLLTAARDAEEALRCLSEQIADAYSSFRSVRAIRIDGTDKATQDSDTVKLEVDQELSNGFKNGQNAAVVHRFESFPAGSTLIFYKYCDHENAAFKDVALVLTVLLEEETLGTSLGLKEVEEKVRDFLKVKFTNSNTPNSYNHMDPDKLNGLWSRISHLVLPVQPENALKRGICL

[10] = molecular target: Alpha-bungarotoxin (Bungarus multicinctus) (UniProt P60615); test: alpha-bungarotoxin binders on microarray, profiling panel, artefact control for SMM control protein annotation, biochemical, small-molecule microarray, Alexa647 label, 635/667 nm fluorescence (AID 1117); conditions: alpha-BTX-A647 binding fluorescence, higher = more signal
Alpha-bungarotoxin (Bungarus multicinctus), sequence (P60615 whole entry, looked up): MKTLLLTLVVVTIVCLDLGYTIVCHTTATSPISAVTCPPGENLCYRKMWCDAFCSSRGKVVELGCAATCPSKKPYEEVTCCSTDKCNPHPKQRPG

Albumin (Bos taurus) = Albumin (Bos taurus) (UniProt P02769); test: bovine serum albumin binders on microarray, profiling panel, artefact control for SMM control protein annotation, biochemical, small-molecule microarray, Alexa647 label, 635/667 nm fluorescence (AID 1118); conditions: BSA-A647 binding, fluorescence 635 nm, higher = more signal;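 also: score merges 667 nm emission intensity and signal-to-noise per printed compound spot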
Albumin (Bos taurus), sequence (P02769 whole entry, looked up): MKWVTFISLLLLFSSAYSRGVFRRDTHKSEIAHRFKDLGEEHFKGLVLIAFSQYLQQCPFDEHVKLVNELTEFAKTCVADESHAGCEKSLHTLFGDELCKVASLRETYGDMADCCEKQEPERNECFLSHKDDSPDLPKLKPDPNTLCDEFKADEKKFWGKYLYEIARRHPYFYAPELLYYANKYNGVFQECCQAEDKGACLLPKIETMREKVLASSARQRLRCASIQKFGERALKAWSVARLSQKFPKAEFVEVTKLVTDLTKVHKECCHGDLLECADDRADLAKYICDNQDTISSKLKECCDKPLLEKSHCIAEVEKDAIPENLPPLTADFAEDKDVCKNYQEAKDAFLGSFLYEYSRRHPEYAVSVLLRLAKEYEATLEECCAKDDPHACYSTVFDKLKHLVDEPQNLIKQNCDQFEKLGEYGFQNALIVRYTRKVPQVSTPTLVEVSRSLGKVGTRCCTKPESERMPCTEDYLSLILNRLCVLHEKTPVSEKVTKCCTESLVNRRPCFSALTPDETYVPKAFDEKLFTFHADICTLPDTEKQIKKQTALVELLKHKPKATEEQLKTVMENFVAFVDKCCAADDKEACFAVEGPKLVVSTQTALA

[11] = small-molecule microarray binders of probe aXIP, primary screen, biochemical, NeuroSMM set, 635/667 nm fluorescence (AID 1119); conditions: higher = more signal, called active from +8 up or from −8 down;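 also: probe is the protein aXip251-270 applied at 1 µg/mL to compound-printed slides; binding of probe to printed compounds measured as 667 nm fluorescence plus signal to noise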
[12] = small-molecule binders of probe aNOTCH3, primary screen, biochemical, small-molecule microarray, 635/667 nm fluorescence (AID 1120); conditions: higher = more signal;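 also: probe is a biotin-tagged antibody raised against NOTCH3 rather than NOTCH3 protein; score merges spot fluorescence near 667 nm with spot signal to noise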
[13] = small-molecule binders of probe aNOTCH2, primary screen, biochemical, small-molecule microarray, 635/667 nm fluorescence (AID 1121); conditions: higher = more signal;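 also: score merges feature fluorescence read at 667 nm with its signal to noise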
[14] = molecular target: Carbonic anhydrase 2 (Homo sapiens) (UniProt P00918); test: CAII small-molecule binders, profiling panel, biochemical, small-molecule microarray, Alexa647-labelled CAII (AID 1122); conditions: CAII-A647 binding fluorescence, higher = more signal
[15] = COS7 lysate on small-molecule microarray, probe aHis, 635 nm (AID 1123); conditions: COS7 cell lysate, fluorescence, higher = more signal;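 also: z-score combines 667nm fluorescence intensity with signal-to-noise per printed compound spot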
[16] = compound binding in COS7 lysate, probe aLAP1, primary screen, cell lysate, small-molecule microarray (AID 1124); conditions: probe aLAP1, fluorescence, higher = more signal;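 also: lysate comes from COS7 cells expressing LAP1 and is applied at 0.3 µg/mL; score merges spot fluorescence near 667 nm with signal-to-noise over triplicate slides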
Sam68 (KHDRBS1) = test: Sam68 small-molecule binders, primary screen, biochemical, small-molecule microarray, 635 nm fluorescence (AID 1125); conditions: small-molecule microarray binding, higher = more signal;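 also: score merges 667 nm channel intensity with signal to noise over triplicate slides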
[17] = test system: Chordin-like protein 2 (CHRDL2); test: CHRDL2 small-molecule binders, primary screen, biochemical, small-molecule microarray, 635 nm fluorescence (AID 1126); conditions: small-molecule microarray binding, fluorescence 635 nm; higher = more signal;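 also: printed compound slides probed with Chrdl2 protein at 4 µg/mL for 1 h at 4 C; score merges 667 nm emission intensity with signal to noise over three replicate slides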
[18] = molecular target: Concanavalin-A (Canavalia ensiformis) (UniProt P02866); test: ConA small-molecule binders, primary screen, artefact control for SMM control protein annotation, biochemical, small-molecule microarray, Alexa647 label, 635 nm (AID 1127); conditions: ConA-A647 binding fluorescence, higher = more signal;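 also: z combines 667 nm emission intensity with signal-to-noise across three replicate slides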
Concanavalin-A (Canavalia ensiformis), sequence (P02866 whole entry, looked up): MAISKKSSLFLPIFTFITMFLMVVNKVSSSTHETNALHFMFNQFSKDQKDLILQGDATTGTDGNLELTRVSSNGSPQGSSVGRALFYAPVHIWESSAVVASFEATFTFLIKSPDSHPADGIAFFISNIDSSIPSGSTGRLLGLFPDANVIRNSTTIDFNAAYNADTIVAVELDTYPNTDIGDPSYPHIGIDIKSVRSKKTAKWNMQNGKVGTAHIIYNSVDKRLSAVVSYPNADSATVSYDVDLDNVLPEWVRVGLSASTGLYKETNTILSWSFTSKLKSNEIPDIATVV

SMILES | composite z-score [1] | z-score [2] | composite z-score [3] | composite z-score [4] | composite z-score [5] | composite z-score [6] | composite z-score [7] | composite z-score [8] | composite z-score [9] | composite z-score [10] | composite z-score (Albumin (Bos taurus)) | composite Z-score [11] | composite z-score [12] | composite z-score [13] | composite z-score [14] | composite z-score [15] | composite z-score [16] | composite z-score (Sam68 (KHDRBS1)) | composite z-score [17] | composite z-score [18]
CCOC(=O)C[C@H]1[C@H](OC(=O)c2ccc(C(=O)c3ccccc3)cc2)[C@@H](NC(=O)c2ccc3ccccc3c2)c2cc(OCCCO)ccc2N1C(=O)c1ccccc1 | 0.974 | -0.617 | 0.317 | 0.988 | 0.602 | -0.0346 | 0.0684 | 0.612 | 0.602 | 1.04 | 0.362 | 0.224 (inactive) | 0.0893 | 0.127 | 0.197 | 1.26 | 0.8 | 1.32 | -0.257 | 1.04
COC(=O)[C@@]1(Cc2ccccc2)[C@H]2c3cc(C(=O)N4CCCC4)n(Cc4cc(F)cc5c4OCOC5)c3C[C@H]2CN1C(=O)c1ccccc1 | 0.0951 | -0.592 | -0.655 | 1.08 | 0.641 | 0.14 | 0.688 | 1.93 | 1.74 | 0.468 | 1.11 | 0.143 (inactive) | 0.218 | 0.163 | 0.553 | 2.57 | 0.141 | 0.797 | -0.233 | 0.511
COc1ccc([Si](C)(C)[C@@H]2[C@@H](CCO)O[C@]3(C(=O)N(Cc4cccc(N5C(=O)c6ccccc6Oc6ccccc65)c4)c4ccccc43)[C@H]2C)cc1 | 0.405 | -4.56 | -0.704 | 0.949 | 0.646 | -0.208 | -0.221 | -0.0641 | 0.0437 | -0.115 | 0.326 | -0.0368 (inactive) | -0.157 | -0.0712 | 0.411 | 1.07 | 0.594 | 0.554 | -0.245 | 0.276
O=C(O)[C@H]1C[C@H]2C(=O)N3CCC[C@H]3C(=O)N2[C@H]1c1cccc(OCCO)c1 | 1.1 | 1.55 | 0.266 | 0.0384 | 0.286 | -0.0944 | -0.167 | 0.0951 | 0.83 | 1.67 | -0.698 | 0.223 (inactive) | -0.124 | -0.115 | 0.525 | 1.21 | -0.332 | 0.833 | 0.996 | 0.942
CCOc1cc(C(O)C2C=CC3C(=O)N(C4CCCCC4)C(=O)C3N2Nc2ccc(OC)cc2)ccc1O (stereo not given) | 1.41 | -0.352 | 0.208 | 1.13 | 0.505 | 0.0182 | 0.06 | 0.796 | 0.327 | 1.64 | 0.786 | 0.764 (inactive) | 0.208 | 0.0791 | 0.441 | 2.61 | 0.717 | 1.28 | -0.0164 | 1.12
